In the supplement of paper PMC10849652:
Of roughly 8,800 targets only a part is listed; those with a hit were picked by preference. About 0.5% of all pairs of compound and target were hits.

What was measured:
Test in all cases: log2 fold change, soluble protein after heating vs DMSO (PISA); higher = thermal stabilisation; K562 lysate, 10 uM; active = over 0.2 and 3.5 SD of the protein, either way, in both replicates (recomputed)
[1] = compound: Cc1cn(-c2cc(NC(=O)c3ccc(C)c(Nc4nccc(-c5cccnc5)n4)c3)cc(C(F)(F)F)c2)cn1 [nilotinib]
How it was run: (§1)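 Soluble protein was defined as the supernatant remaining after 21,000xg for 90 min, following pooling of heated aliquots and adjustment to 0.5% NP-40 at 4°C. Before that, crude K562 extract at 1 mg/mL protein in PBS pH 7.4 with 1 mM MgCl2 was treated with 10 μM compound for 30 min and heated for 3 min across 48°C-58°C. Quantification used TMTpro 16plex LC-MS/MS with channel sums equalised, and values are log-two fold changes in thermal stability relative to solvent controls from duplicates.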

[2] = compound: Cc1nc(Nc2n[nH]c3c2CN(C(=O)N[C@H](CN(C)C)c2ccccc2)C3(C)C)c2sccc2n1
How it was run: as §1

[3] = compound: Cc1nc(Nc2ncc(C(=O)Nc3c(C)cccc3Cl)s2)cc(N2CCN(CCO)CC2)n1 [dasatinib]
How it was run: as §1

[4] = compound: Cc1ncc(-c2ccnc(Nc3ccc(S(C)(=O)=O)cc3)n2)n1C(C)C
How it was run: as §1

[5] = compound: Cn1cc(-c2ccc3c(c2)CCN3C(=O)Cc2cccc(C(F)(F)F)c2)c2c(N)ncnc21
How it was run: as §1

[6] = compound: Cn1cc(CNCC2CCN(c3ncc(C(=O)NO)cn3)CC2)c2ccccc21 [quisinostat]
How it was run: as §1

[7] = compound: Cn1cncc1[C@@](N)(c1ccc(Cl)cc1)c1ccc2c(c1)c(-c1cccc(Cl)c1)cc(=O)n2C [tipifarnib]
How it was run: as §1

[8] = compound: NC(=O)Nc1cc(-c2cccc(F)c2)sc1C(=O)N[C@H]1CCCNC1
How it was run: as §1

[9] = compound: NC(=O)c1cnc(N[C@@H]2CCCC[C@@H]2N)nc1Nc1cccc(-n2nccn2)c1
How it was run: as §1

[10] = compound: NC1(c2ccc(-c3nc4ccn5c(=O)[nH]nc5c4cc3-c3ccccc3)cc2)CCC1
How it was run: as §1

Measured: log2 fold change

NFATC4 isoform 2 (UniProt Q14934)
inactive: [1] -0.046 | [2] -0.018 | [3] 0.055 | [4] 0.04 | [5] -0.041 | [6] -0.07 | [7] -0.066 | [8] 0.01 | [9] -0.017

NAP1L5 (UniProt Q96NT1)
inactive: [1] -0.008 | [2] -0.053 | [3] 0.024 | [4] 0.045 | [5] 0.01 | [6] 0.068 | [7] 0.054 | [8] -0.05 | [9] -0.049 | [10] 0.005

MT-ND1 (UniProt P03886)
inactive: [1] -0.054 | [2] 0.005 | [3] 0.018 | [4] -0.074 | [5] 0.035 | [6] -0.094 | [7] -0.125 | [8] 0.033 | [9] -0.024 | [10] -0.059

NUSAP1 (UniProt Q9BXS6)
Sequence of UniProt Q9BXS6 (Q9BXS6 whole entry, looked up): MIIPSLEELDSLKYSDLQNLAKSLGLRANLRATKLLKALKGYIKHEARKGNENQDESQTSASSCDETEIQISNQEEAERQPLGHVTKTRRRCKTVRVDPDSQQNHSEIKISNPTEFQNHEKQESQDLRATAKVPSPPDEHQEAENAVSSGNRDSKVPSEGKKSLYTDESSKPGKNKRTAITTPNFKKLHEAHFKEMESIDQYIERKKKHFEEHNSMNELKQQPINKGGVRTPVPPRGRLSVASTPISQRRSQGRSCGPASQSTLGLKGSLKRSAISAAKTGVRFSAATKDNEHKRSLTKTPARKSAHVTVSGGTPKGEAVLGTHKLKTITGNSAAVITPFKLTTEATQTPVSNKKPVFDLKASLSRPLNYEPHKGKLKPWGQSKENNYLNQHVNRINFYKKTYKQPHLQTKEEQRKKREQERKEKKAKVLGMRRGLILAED
inactive: [1] -0.001 | [2] 0.004 | [3] 0.045 | [4] -0.009 | [5] -0.047 | [6] 0.038 | [7] -0.016 | [8] -0.024 | [9] 0.002 | [10] -0.055

NUP93 (UniProt Q8N1F7)
Sequence of UniProt Q8N1F7 (Q8N1F7 whole entry, looked up): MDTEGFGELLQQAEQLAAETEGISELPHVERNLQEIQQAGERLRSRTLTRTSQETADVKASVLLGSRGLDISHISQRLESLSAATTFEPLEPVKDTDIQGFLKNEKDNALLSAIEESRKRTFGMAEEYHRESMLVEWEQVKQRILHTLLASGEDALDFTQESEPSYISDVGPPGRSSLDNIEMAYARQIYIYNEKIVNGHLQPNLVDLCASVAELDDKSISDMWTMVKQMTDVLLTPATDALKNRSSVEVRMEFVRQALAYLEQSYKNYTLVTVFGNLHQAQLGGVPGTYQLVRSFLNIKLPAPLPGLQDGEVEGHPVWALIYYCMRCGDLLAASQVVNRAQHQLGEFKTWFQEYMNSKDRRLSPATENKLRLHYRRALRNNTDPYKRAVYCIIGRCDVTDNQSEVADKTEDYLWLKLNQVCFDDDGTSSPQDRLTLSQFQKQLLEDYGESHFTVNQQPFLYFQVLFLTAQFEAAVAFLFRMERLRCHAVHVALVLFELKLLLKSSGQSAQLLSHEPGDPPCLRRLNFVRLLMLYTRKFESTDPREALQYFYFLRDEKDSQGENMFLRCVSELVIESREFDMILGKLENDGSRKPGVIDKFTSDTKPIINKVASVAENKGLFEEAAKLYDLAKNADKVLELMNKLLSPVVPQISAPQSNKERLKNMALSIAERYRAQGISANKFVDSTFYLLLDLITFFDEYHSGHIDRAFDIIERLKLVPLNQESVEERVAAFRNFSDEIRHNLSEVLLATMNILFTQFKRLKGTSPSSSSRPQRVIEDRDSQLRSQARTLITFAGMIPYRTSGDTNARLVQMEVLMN
inactive: [1] -0.02 | [2] 0.001 | [3] -0.098 | [4] -0.006 | [5] 0.031 | [6] 0.037 | [7] -0.04 | [8] 0.021 | [9] 0.018 | [10] -0.005

NGLY1 (UniProt Q96IV0)
inactive: [1] -0.004 | [2] 0.02 | [3] -0.038 | [4] 0.008 | [5] 0.042 | [6] -0.104 | [7] -0.016 | [8] 0.041 | [9] -0.005 | [10] -0.03

NACC1 (UniProt Q96RE7)
inactive: [1] -0.013 | [2] 0.031 | [3] -0.006 | [4] -0.007 | [5] 0.022 | [6] -0.024 | [7] -0.008 | [8] -0.04 | [9] 0.022 | [10] 0.015

NAT1 (UniProt P18440)
Sequence of UniProt P18440 (P18440 whole entry, looked up): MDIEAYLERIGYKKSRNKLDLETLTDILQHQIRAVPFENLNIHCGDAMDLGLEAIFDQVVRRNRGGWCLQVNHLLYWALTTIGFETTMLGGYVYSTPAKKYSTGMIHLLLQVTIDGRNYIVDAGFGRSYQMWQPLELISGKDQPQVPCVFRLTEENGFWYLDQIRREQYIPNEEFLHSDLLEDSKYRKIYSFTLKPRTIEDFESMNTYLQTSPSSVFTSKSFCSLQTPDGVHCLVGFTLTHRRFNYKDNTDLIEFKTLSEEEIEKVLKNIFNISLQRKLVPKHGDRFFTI
inactive: [1] -0.005 | [2] -0.017 | [3] -0.058 | [4] -0.04 | [5] 0.097 | [6] -0.1 | [7] -0.006 | [8] 0.017 | [9] -0.018 | [10] -0.037

PAN2 isoform 2 (UniProt Q504Q3)
inactive: [1] 0.072 | [2] 0.013 | [3] -0.012 | [4] 0.046 | [5] 0.079 | [6] -0.036 | [7] -0.049 | [8] 0.056 | [9] 0.02 | [10] -0.028

NUP160 (UniProt Q12769)
inactive: [1] 0.014 | [2] -0.025 | [3] -0.092 | [4] -0.032 | [5] 0.021 | [6] -0.032 | [7] -0.031 | [8] 0.009 | [9] 0.002 | [10] -0.018

OCRL (UniProt Q01968)
Sequence of UniProt Q01968 (Q01968 whole entry, looked up): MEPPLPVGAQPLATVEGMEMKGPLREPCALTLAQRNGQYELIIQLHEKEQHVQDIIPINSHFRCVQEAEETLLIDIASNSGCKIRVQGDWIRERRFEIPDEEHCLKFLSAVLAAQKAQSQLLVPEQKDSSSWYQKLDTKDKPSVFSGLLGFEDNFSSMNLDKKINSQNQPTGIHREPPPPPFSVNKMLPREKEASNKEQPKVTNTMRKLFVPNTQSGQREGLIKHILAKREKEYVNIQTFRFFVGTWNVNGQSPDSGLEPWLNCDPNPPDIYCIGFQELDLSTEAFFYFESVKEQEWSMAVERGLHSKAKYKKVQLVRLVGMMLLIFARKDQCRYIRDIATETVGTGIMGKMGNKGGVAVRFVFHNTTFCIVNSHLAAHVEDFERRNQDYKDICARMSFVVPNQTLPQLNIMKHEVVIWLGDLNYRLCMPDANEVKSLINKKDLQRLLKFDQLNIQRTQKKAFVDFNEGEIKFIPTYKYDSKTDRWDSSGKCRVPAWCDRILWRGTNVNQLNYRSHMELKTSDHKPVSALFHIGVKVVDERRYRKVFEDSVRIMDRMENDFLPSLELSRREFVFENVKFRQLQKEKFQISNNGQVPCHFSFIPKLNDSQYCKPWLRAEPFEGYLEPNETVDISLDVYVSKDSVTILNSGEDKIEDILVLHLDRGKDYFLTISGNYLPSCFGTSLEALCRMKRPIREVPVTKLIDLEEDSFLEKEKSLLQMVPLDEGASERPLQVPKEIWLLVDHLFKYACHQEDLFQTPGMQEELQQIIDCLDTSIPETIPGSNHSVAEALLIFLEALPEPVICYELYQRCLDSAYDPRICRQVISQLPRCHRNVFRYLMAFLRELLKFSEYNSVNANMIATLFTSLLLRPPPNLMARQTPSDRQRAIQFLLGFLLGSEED
inactive: [1] -0.095 | [2] 0.083 | [3] -0.044 | [4] -0.051 | [5] 0.053 | [6] -0.089 | [7] 0.048 | [8] -0.018 | [9] -0.012 | [10] 0.024

MTHFD1L (UniProt B7ZM99)
inactive: [1] -0.017 | [2] 0.028 | [3] -0.061 | [4] 0.002 | [5] 0.046 | [6] -0.055 | [7] -0.01 | [8] 0.074 | [9] 0.019 | [10] -0.017

OLA1 (UniProt Q9NTK5)
inactive: [1] 0.001 | [2] -0.009 | [3] -0.023 | [4] 0.006 | [5] 0.018 | [6] -0.008 | [7] 0.018 | [8] 0.022 | [9] -0.006 | [10] 0.025

MYCBP (UniProt Q99417)
Sequence of UniProt Q99417 (Q99417 whole entry, looked up): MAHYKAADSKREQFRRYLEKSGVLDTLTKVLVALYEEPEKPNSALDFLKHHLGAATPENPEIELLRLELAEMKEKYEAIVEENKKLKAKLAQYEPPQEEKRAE
inactive: [1] -0.034 | [2] 0.041 | [3] 0.019 | [4] 0.055 | [5] -0.011 | [6] -0.058 | [7] -0.011 | [8] -0.038 | [9] -0.02 | [10] 0.029

NUP210 (UniProt Q8TEM1)
inactive: [1] -0.019 | [2] -0.008 | [3] -0.08 | [4] 0.009 | [5] 0.001 | [6] 0.084 | [7] -0.043 | [8] -0.01 | [9] 0.059 | [10] -0.019

OSBPL1A (UniProt Q9BXW6)
inactive: [1] -0.07 | [2] -0.02 | [3] -0.044 | [4] -0.051 | [5] -0.027 | [6] -0.147 | [7] 0.015 | [8] 0 | [9] -0.024
active: [10] -0.388

MTA1 (UniProt Q13330)
inactive: [1] 0.042 | [2] 0.01 | [3] -0.023 | [4] 0.033 | [5] 0.005 | [6] -0.089 | [7] -0.03 | [8] 0.052 | [9] -0.033 | [10] -0.004

NUCB2 (UniProt P80303)
Sequence of UniProt P80303 (P80303 whole entry, looked up): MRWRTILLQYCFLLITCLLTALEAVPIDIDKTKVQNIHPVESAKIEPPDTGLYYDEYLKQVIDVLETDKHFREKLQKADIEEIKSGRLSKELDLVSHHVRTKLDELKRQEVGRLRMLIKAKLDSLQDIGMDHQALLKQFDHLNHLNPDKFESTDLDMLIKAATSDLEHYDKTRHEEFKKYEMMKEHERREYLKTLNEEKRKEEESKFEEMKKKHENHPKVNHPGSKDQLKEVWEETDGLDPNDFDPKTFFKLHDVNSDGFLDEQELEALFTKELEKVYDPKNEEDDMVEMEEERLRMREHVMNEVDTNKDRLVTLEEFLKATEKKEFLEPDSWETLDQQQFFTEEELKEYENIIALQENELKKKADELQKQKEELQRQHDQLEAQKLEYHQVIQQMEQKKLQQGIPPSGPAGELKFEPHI
inactive: [1] -0.016 | [2] 0.015 | [3] 0.007 | [4] -0.019 | [5] -0.009 | [6] 0.016 | [7] 0.011 | [8] -0.003 | [9] -0.001 | [10] 0.014

MYO1C (UniProt O00159)
inactive: [1] 0.019 | [2] -0.013 | [3] 0.112 | [4] 0.005 | [5] -0.038 | [6] -0.052 | [7] 0.019 | [8] -0.082 | [9] 0 | [10] -0.087

NCOR2 (UniProt C9J0Q5)
inactive: [1] 0.09 | [2] -0.034 | [3] -0.082 | [4] 0.043 | [5] -0.015 | [6] -0.034 | [7] -0.045 | [8] 0.047 | [9] 0.025 | [10] 0.022

ORC5 (UniProt O43913)
inactive: [1] -0.043 | [2] -0.004 | [3] -0.047 | [4] 0.019 | [5] 0.098 | [6] -0.107 | [7] -0.004 | [8] 0.098 | [9] 0.047 | [10] -0.073

NEBL (UniProt O76041)
inactive: [1] -0.024 | [2] 0.019 | [3] 0.089 | [4] 0.032 | [5] -0.007 | [6] -0.045 | [7] 0.008 | [8] -0.065 | [9] -0.018 | [10] -0.03

MYO9A isoform 4 (UniProt B2RTY4)
inactive: [1] 0.059 | [2] -0.044 | [3] -0.176 | [4] 0 | [5] 0.052 | [6] -0.074 | [7] -0.005 | [8] 0.112 | [9] 0.039 | [10] -0.112

OARD1 (UniProt Q9Y530)
Sequence of UniProt Q9Y530 (Q9Y530 whole entry, looked up): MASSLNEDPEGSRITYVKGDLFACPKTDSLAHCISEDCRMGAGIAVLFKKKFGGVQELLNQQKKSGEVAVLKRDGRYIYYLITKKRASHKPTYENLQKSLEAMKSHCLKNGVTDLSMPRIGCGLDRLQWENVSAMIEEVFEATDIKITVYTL
inactive: [1] 0.015 | [2] 0.016 | [3] -0.031 | [4] 0.005 | [5] 0.071 | [6] -0.004 | [7] -0.014 | [8] 0.036 | [9] -0.009 | [10] -0.006

MYOM1 (UniProt P52179)
Sequence of UniProt P52179 (P52179 whole entry, looked up): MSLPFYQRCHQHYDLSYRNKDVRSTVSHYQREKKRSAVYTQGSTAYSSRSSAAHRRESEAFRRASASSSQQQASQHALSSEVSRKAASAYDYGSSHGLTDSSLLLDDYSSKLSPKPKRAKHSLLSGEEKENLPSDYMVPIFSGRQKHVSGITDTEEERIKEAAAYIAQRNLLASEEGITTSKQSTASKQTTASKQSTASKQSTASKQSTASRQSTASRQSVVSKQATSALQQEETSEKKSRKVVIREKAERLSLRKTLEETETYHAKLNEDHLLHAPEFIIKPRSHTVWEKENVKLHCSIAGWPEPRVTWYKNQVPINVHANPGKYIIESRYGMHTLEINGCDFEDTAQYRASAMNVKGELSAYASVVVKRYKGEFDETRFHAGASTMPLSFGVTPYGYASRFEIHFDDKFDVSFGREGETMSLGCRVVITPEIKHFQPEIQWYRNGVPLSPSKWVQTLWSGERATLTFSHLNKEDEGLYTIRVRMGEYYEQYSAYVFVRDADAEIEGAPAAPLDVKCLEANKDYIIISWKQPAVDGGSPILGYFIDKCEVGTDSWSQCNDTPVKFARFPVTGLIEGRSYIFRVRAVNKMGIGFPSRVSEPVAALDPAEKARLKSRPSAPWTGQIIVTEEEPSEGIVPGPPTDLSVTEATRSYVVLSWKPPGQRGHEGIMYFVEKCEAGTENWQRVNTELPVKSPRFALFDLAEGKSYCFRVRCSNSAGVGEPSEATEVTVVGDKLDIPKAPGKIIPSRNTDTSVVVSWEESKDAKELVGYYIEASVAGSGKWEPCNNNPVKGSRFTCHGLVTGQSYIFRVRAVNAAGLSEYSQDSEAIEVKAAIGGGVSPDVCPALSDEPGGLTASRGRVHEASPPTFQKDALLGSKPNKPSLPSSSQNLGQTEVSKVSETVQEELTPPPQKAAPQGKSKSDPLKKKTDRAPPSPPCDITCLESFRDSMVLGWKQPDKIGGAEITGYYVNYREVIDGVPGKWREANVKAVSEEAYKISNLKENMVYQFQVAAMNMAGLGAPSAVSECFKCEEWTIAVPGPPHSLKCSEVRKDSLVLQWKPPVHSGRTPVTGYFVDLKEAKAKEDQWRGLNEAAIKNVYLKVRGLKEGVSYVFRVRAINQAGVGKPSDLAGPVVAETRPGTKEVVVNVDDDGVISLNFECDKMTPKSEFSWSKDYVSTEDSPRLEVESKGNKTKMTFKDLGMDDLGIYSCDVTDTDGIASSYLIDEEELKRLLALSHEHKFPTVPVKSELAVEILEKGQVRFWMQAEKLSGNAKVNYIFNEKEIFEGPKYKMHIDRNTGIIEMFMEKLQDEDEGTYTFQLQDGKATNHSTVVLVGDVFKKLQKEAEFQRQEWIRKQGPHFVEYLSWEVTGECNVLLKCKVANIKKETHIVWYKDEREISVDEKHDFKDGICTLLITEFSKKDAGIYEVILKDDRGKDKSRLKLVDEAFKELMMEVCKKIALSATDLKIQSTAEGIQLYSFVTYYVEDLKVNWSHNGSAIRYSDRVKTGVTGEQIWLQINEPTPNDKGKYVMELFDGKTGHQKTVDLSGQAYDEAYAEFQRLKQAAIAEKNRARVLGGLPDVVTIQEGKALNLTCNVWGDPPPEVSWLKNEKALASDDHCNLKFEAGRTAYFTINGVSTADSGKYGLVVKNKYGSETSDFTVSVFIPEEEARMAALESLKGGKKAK
inactive: [1] -0.127 | [2] -0.078 | [3] 0.058 | [4] 0.039 | [5] 0.023 | [6] 0.115 | [7] 0.01 | [8] 0.083 | [9] -0.016 | [10] -0.035

MTMR6 (UniProt Q9Y217)
inactive: [1] -0.04 | [2] 0.063 | [3] -0.036 | [4] -0.026 | [5] -0.076 | [6] -0.116 | [7] -0.024 | [8] 0.086 | [9] -0.007 | [10] -0.032

OPA1 isoform 2 (UniProt O60313)
inactive: [1] 0.026 | [2] -0.008 | [3] -0.07 | [4] 0.007 | [5] 0.018 | [6] 0.055 | [7] -0.035 | [8] 0.025 | [9] 0.016 | [10] -0.012

MXRA7 (UniProt P84157)
Sequence of UniProt P84157 (P84157 whole entry, looked up): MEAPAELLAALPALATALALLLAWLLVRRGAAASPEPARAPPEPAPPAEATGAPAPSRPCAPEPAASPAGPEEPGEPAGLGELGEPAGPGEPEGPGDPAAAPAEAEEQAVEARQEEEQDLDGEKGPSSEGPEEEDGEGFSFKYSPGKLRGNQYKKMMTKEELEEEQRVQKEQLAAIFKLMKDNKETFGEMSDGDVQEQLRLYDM
inactive: [1] -0.307 | [2] 0 | [3] 0.03 | [4] -0.202 | [5] -0.034 | [6] -0.069 | [7] -0.006 | [8] 0.1 | [9] -0.078 | [10] -0.003

NR3C1 isoform 3 (UniProt P04150)
inactive: [1] -0.021 | [2] -0.069 | [3] -0.042 | [4] 0.044 | [5] -0.014 | [6] -0.032 | [7] -0.038 | [8] 0.035 | [9] 0.03 | [10] -0.021

NNT (UniProt Q13423)
inactive: [1] -0.017 | [2] 0.001 | [3] 0.003 | [4] 0.002 | [5] 0.002 | [6] 0.01 | [7] 0.009 | [8] -0.021 | [9] 0.002 | [10] 0.001
